Laboratory results: the supplement of paper PMC4466140

B1: unnamed (peptide)
chain: QFDLKMPSKPIHNLK

Molecular target: AgAbp1
Experiment: SPOT peptide array binding signal intensity (averaged, normalized) (arbitrary units (background-subtracted, floor 0; scale differs between SH3 domains)); higher = stronger binding of the SH3 domain to the peptide
In short: (§1)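 E. coli BL21(DE3) was used to express GST-fused SH3 domains from four yeast species, which were then purified on glutathione Sepharose. These were incubated at 10 μg/ml in TBS-based blocking buffer overnight at 4°C on cellulose membranes carrying synthetic 15-mer peptides, in which cysteines were replaced by serines. Binding signal is the replicate average of normalized, background-subtracted spot intensity, in arbitrary units that differ between domains.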

Binder | SPOT peptide array binding signal intensity
B1 | ≤ 0

Molecular target: AgBbc1
Experiment: as above
In short: as §1

Binder | SPOT peptide array binding signal intensity
B1 | 0.5

Molecular target: AgBem1-D1
Experiment: as above
In short: as §1

Binder | SPOT peptide array binding signal intensity
B1 | 103

Molecular target: AgBzz1-D1
Experiment: as above
In short: as §1

Binder | SPOT peptide array binding signal intensity
B1 | 3.5

Molecular target: AgBzz1-D2
Experiment: as above
In short: as §1

Binder | SPOT peptide array binding signal intensity
B1 | ≤ 0

Molecular target: AgCyk3
Experiment: as above
In short: as §1

Binder | SPOT peptide array binding signal intensity
B1 | ≤ 0

Molecular target: AgFus1
Experiment: as above
In short: as §1

Binder | SPOT peptide array binding signal intensity
B1 | 48.5

Molecular target: AgHof1
Experiment: as above
In short: as §1

Binder | SPOT peptide array binding signal intensity
B1 | ≤ 0

Molecular target: AgHse1
Experiment: as above
In short: as §1

Binder | SPOT peptide array binding signal intensity
B1 | 85.5

Molecular target: AgLsb1
Experiment: as above
In short: as §1

Binder | SPOT peptide array binding signal intensity
B1 | ≤ 0

Molecular target: AgLsb4
Experiment: as above
In short: as §1

Binder | SPOT peptide array binding signal intensity
B1 | 3.5

Molecular target: AgMyo5
Experiment: as above
In short: as §1

Binder | SPOT peptide array binding signal intensity
B1 | ≤ 0

Molecular target: AgNbp2
Experiment: as above
In short: as §1

Binder | SPOT peptide array binding signal intensity
B1 | 63.5

Molecular target: AgRvs167
Experiment: as above
In short: as §1

Binder | SPOT peptide array binding signal intensity
B1 | 0.333

Molecular target: AgSho1
Experiment: as above
In short: as §1

Binder | SPOT peptide array binding signal intensity
B1 | 57

Molecular target: AgSla1-D1-D2
Experiment: as above
In short: as §1

Binder | SPOT peptide array binding signal intensity
B1 | ≤ 0

Molecular target: AgSla1-D3
Experiment: as above
In short: as §1

Binder | SPOT peptide array binding signal intensity
B1 | ≤ 0

Molecular target: CaAbp1-D1
Experiment: as above
In short: as §1

Binder | SPOT peptide array binding signal intensity
B1 | ≤ 0

Molecular target: CaAbp1-D2
Experiment: as above
In short: as §1

Binder | SPOT peptide array binding signal intensity
B1 | ≤ 0

Molecular target: CaBbc1
Experiment: as above
In short: as §1

Binder | SPOT peptide array binding signal intensity
B1 | 9.5

Molecular target: CaBem1-D1
Experiment: as above
In short: as §1

Binder | SPOT peptide array binding signal intensity
B1 | 25

Molecular target: CaBzz1-D1
Experiment: as above
In short: as §1

Binder | SPOT peptide array binding signal intensity
B1 | ≤ 0

Molecular target: CaBzz1-D2
Experiment: as above
In short: as §1

Binder | SPOT peptide array binding signal intensity
B1 | 8

Molecular target: CaCyk3
Experiment: as above
In short: as §1

Binder | SPOT peptide array binding signal intensity
B1 | 1.5

Molecular target: CaFus1
Experiment: as above
In short: as §1

Binder | SPOT peptide array binding signal intensity
B1 | 446

Molecular target: CaHof1
Experiment: as above
In short: as §1

Binder | SPOT peptide array binding signal intensity
B1 | ≤ 0

Molecular target: CaHse1
Experiment: as above
In short: as §1

Binder | SPOT peptide array binding signal intensity
B1 | 49.8

Molecular target: CaLsb1
Experiment: as above
In short: as §1

Binder | SPOT peptide array binding signal intensity
B1 | ≤ 0

Molecular target: CaLsb4
Experiment: as above
In short: as §1

Binder | SPOT peptide array binding signal intensity
B1 | 142

Molecular target: CaMyo5
Experiment: as above
In short: as §1

Binder | SPOT peptide array binding signal intensity
B1 | 8

Molecular target: CaNbp2
Experiment: as above
In short: as §1

Binder | SPOT peptide array binding signal intensity
B1 | 202

Molecular target: CaRvs167
Experiment: as above
In short: as §1

Binder | SPOT peptide array binding signal intensity
B1 | 1.67

Molecular target: CaRvs167-3
Experiment: as above
In short: as §1

Binder | SPOT peptide array binding signal intensity
B1 | ≤ 0

Molecular target: CaSho1
Experiment: as above
In short: as §1

Binder | SPOT peptide array binding signal intensity
B1 | 376

Molecular target: CaSla1-D1-D2
Experiment: as above
In short: as §1

Binder | SPOT peptide array binding signal intensity
B1 | 68

Molecular target: CaSla1-D3
Experiment: as above
In short: as §1

Binder | SPOT peptide array binding signal intensity
B1 | 77

Molecular target: ScAbp1
Experiment: as above
In short: as §1

Binder | SPOT peptide array binding signal intensity
B1 | ≤ 0
